In PubChem BioAssay AID652017 (The Scripps Research Institute Molecular Screening Center, 2013):
Several values for one entry are separate records, joined by “and”; a condition that tells them apart may be missing. Identical values can stand only once. Screen size: about 370,000 compounds; about 3,800 (1%) were called active. This excerpt belongs to a sample that is enriched for actives. Unmarked numbers belong to inactive results. Cut-off read from the data, not from the text of the source: active = activation above about 7.8%; inactive = the rest.

Experiment: SMARCA2 (BRM) function activators, primary screen, cell-based, luminescence, high throughput (AID 652017);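 note: 0% = vehicle wells and 100% = reference activator wells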
Settings: MG213 cells, MMTV-luciferase reporter, dexamethasone, overnight; at 9.1 µM; active compounds read high
Work on `CC1CCN(c2ccc(C(=O)O)cc2NS(=O)(=O)c2ccc(Br)s2)CC1` yielded an activation of 0.67%.
`FC(F)(F)c1cccc(Cn2ccc3ccc(-c4ccc5ccn(Cc6ccccc6)c5c4)cc32)c1` showed an activation of -1.65%.
With `Cc1cc(O)c(NC(=O)c2ccc(C)c([N+](=O)[O-])c2)cc1C` the activation was 9.28% (active).
`COc1ccc2ccccc2c1CNc1nnnn1C` gave an activation of -2.94%.
Work on `Cc1c[nH]c2cccc(-c3ccc(Cl)cc3)c12` yielded an activation of -2.85%.
With `O=C(CSc1nnc(-c2cccc(Cl)c2)n1Cc1ccco1)Nc1ccc(OCc2ccccc2)cc1` the activation was -5.35%.
With `Cc1sc2ncnc(N3CCC(C(=O)Nc4nc5ccc(Cl)cc5s4)CC3)c2c1C` the activation was 4.88%.
With `CC(=O)c1sc(N)nc1C` the activation was -0.52% and -1.75%.
`CCCCNC(=O)C[C@H]1C[C@@]2(C(=O)OC)C(=C[C@H](COCc3ccccc3)O[C@@H]2C)N(Cc2ccc(Cl)cc2Cl)C1=O` gave an activation of -3.4%.
`CC(C)CC(=O)N/C(N)=N/c1nc2ccccc2s1` gave an activation of 5.04%.
With `Cc1ccnc(NC(=O)C2CCN(S(=O)(=O)c3c(C)c(C)cc(C)c3C)CC2)c1` the activation was 9.5% (active).
With `CCOC(=O)[C@]12CCCC3=C1N(CCC3)C(=O)[C@@H](CC(=O)N1CCSCC1)C2` the activation was -1.03%.
In the case of `Cc1ccc(S(=O)(=O)N(CC(=O)Nc2cccc([N+](=O)[O-])c2)Cc2ccc(Cl)cc2)cc1`, the activation is reported as -2.5%.
Work on `C#CCCN([C@H](C(=O)OC)C(C)C)S(=O)(=O)c1ccc(F)cc1Br` yielded an activation of 0.37%.
`CCCC[C@H](C(=O)N(CC)c1ccccc1)[C@@H](O)c1ccc2ccccc2c1` showed an activation of -2.79%.
With `Cc1ccc(C(=O)CSc2ccccc2C(=O)O)cc1` the activation was 9.24% (active).
In the case of `CC1(C(=O)NS(=O)(=O)C2CC2)CCCN(C(=O)CSc2ccccc2)C1` (configuration not stated), the activation is reported as 10.6% (active).
Molecule `COc1cccc(/C=C/C(=O)Nc2ccc3c(c2)OCCO3)c1` has an activation of 5.29%.
With `CC(C)(C)c1ccc(NC(=O)NCc2ccco2)cc1` the activation was 8.76% (active).
With `CCCCCCN1CCS(=O)(=O)N(Cc2ccc(C(F)(F)F)cc2)C(C(=O)OC)C1` (configuration not stated) the activation was -1.27%.
`COc1ccc(N2CCN(C(=S)Nc3ccc(S(N)(=O)=O)cc3)CC2)cc1` showed an activation of -1.43%.
With `COc1ccc(-n2c(SCC(=O)Nc3ccccc3-c3ccccc3)nnc2-c2cccnc2)cc1` the activation was -4.88%.
Molecule `Cc1ccc(S(=O)(=O)NCc2nc3ccccc3c(=O)n2N)cc1` has an activation of -5.01%.
Work on `O=C(COc1ccc2c3c(c(=O)oc2c1)CCC3)NC1CCCCC1` yielded an activation of -1.03%.
For `CC(C)C[C@H]1CNC(=O)C(=O)N1C[C@H]1CCCN1C[C@H](Cc1ccc(O)cc1)N1C[C@H](CC(C)C)N(CC2CCCCCC2)C(=O)C1=O`, the activation was 8.41% (active).
In the case of `C=CC(=O)OCCOCCOCCOCCOC(=O)C=C`, the activation is reported as 13.1% (active).
`CC(C)(C)OC(=O)NCc1cc(F)ccc1/C=C/S(=O)(=O)NCCc1ccccc1` showed an activation of -3.29%.
For `COc1ccnc(NC(=S)N2CCN(c3ncc(C(F)(F)F)cc3Cl)CC2)c1`, the activation was -3.61%.
For `CN1[C@H](Cc2ccccc2)COc2cccc(N3CCSCC3)c2S1(=O)=O`, the activation was 0.97%.
Work on `CC1CCN(c2ccc(-c3ccc(NC(=O)c4ccco4)cc3)nn2)CC1` yielded an activation of 3.83%.
In the case of `COc1ccc(C(=O)Nc2ccc(C3(C#N)CCCC3)cc2)cc1OC`, the activation is reported as 1.54%.
In the case of `CCC1CO/C(=C(\C(=C(Cl)Cl)N2CCOCC2)[N+](=O)[O-])N1` (configuration not stated), the activation is reported as -2.15%.
`COc1ccc(CCNC(=O)CSc2nc3c([nH]2)c(=O)n(C)c(=O)n3C)cc1` gave an activation of -2.8%.
With `O=C(Cn1ncc2c3ccccc3n(Cc3ccccc3)c2c1=O)NCc1ccccn1` the activation was -0.48%.
Molecule `O=C(C=CC(=O)Nc1ccc(F)cc1F)Nc1ccc(F)cc1F` has an activation of 0.37%.
In the case of `COc1ccc(OCc2cccc(C(=O)N3CCCC3)c2)cc1`, the activation is reported as 7.84% (active).
For `O=C1CCC2(CCC(c3ccc(Cl)cc3)CC2)N1CCO` (configuration not stated), the activation was -3.07%.
With `CN(C)CC(=O)N[C@@H]1C[C@@H]2O[C@H](CO)CC[C@@H]2O[C@@H]1CCc1ccc(C#Cc2ccccc2)cc1` the activation was 0.56%.
`CC(=O)Nc1cc(-c2cccc(CO)c2)cn2c(-c3cccc(C(F)(F)F)c3)cnc12` gave an activation of -2.27%.
For `Cc1ccc(CSc2nnc(SCC(=O)NN=Cc3cc(Br)ccc3F)s2)cc1`, the activation was -6.75%.
In the case of `O=S1(=O)C[C@@H](N2CCN(CCO)CC2)[C@H](COCc2ccccc2)N1`, the activation is reported as -4.94%.
`CCn1c2ccc(F)cc2c2nnc(SCCN3CCOCC3)nc21` showed an activation of 0.99%.
Work on `COC(C(=O)Nc1ccc(S(=O)(=O)Nc2ccc(C)c(C)c2)cc1)c1ccccc1` (configuration not stated) yielded an activation of -2.54%.
For `Cc1nc2cc(S(=O)(=O)C(F)(F)F)ccc2s1`, the activation was 5.28%.
Work on `COC(=O)[C@]12C[C@H](CC(=O)N3CCOCC3)C(=O)N(Cc3ccc(Cl)cc3Cl)C1=C[C@H](COCc1ccccc1)O[C@@H]2C` yielded an activation of -3.76%.
`O=C(CSc1nc2ccccc2s1)NN=Cc1ccc(O)cc1O` gave an activation of -6.37%.
`COC(=O)c1cc(S(=O)(=O)N2CCN(c3ccccc3C)CC2)cn1C` showed an activation of -6.95%.
With `O=C(CCl)NC1CCCCN(Cc2cccc(C(F)(F)F)c2)C1=O` (configuration not stated) the activation was -2.12%.
`COc1ccc(-c2cc(-c3nnc(SCC(=O)Nc4cccc5ccccc45)n3N)[nH]n2)cc1` showed an activation of -3.63%.
For `Cc1ccc(F)c(NC(=O)CCc2ccccc2)c1`, the activation was 11.3% (active).
Work on `O=S1(=O)c2c(cccc2N2CCSCC2)Oc2ccccc2CN1Cc1cn(Cc2ccc(F)cc2)nn1` yielded an activation of -2.23%.
For `O=C(Nc1ccc2c(c1)CCC2)c1ccc(Br)s1`, the activation was 9.61% (active).
In the case of `COc1ccc(/C=C/C(=O)Nc2ccc(C34CC5CC(CC(O)(C5)C3)C4)cc2)cc1OC`, the activation is reported as 9.95% (active).
In the case of `CCC(C(=O)NC(C)(C)C)n1c(-c2ccccc2)nc2ccccc21` (configuration not stated), the activation is reported as -0.72%.
In the case of `COC(=O)[C@]12CCCCC=C1N(Cc1ccco1)C(=O)[C@H](CC(=O)NCC1CCCCC1)C2`, the activation is reported as -5.18%.
With `CCC(=O)Nc1ccc2nn(-c3ccc(F)cc3)nc2c1` the activation was 9.02% (active).
For `Cc1cc(=O)[nH]c(Nc2cccc(Br)c2)n1`, the activation was -1.71%.
For `COc1cccc2cc(/C(C)=N/NC(=O)c3ccco3)oc12`, the activation was 5.77%.
For `Cc1cccc(-n2nc3c(c2NC(=O)c2cc4ccccc4o2)CS(=O)(=O)C3)c1`, the activation was -1.69%.
`CC(C)CCC(C)NC(=O)c1ccc2nccnc2c1` (configuration not stated) gave an activation of 0.02%.
In the case of `CCOc1cccc2c1OC1(CCCCC1)N1N=C(c3cccnc3)CC21` (configuration not stated), the activation is reported as 8% (active).
With `COc1ccc(S[C@]2(C(=O)N(C)C)CC(=O)N(c3ccc(OC)cc3)[C@@H]2c2ccc(OC)cc2)cc1` the activation was 2.23%.
Work on `CC1CCCCN1C(=O)CCS(=O)(=O)Cc1ccccc1` (configuration not stated) yielded an activation of -2.25%.
With `COC(=O)[C@H](C(C)C)N1CCc2nnn(Cc3ccc(C)cc3)c2-c2ccccc2S1(=O)=O` the activation was -3.89%.
With `CC(=O)c1cc(CN2CCC(n3nccc3NC(=O)c3ccccc3Cl)CC2)cs1` the activation was -2.24%.
Work on `CC(CCN1CCC(C(O)(c2ccccc2)c2ccccc2)CC1)Oc1ccc(C(F)(F)F)cc1` (configuration not stated) yielded an activation of 0.64%.
With `CN(C)C(CNC(=O)c1ccc(OCc2cn3ccccc3n2)cc1)c1ccco1` (configuration not stated) the activation was 11.2% (active).
For `C[C@H](C(=O)N(C)c1ccccc1)[C@@H](O)c1ccc(Cl)cc1`, the activation was -0.55%.
Work on `COC(=O)Cc1nnn2c1[C@H](C)[C@H](c1ccccc1Br)OCC2` yielded an activation of -2.14%.
With `CC(=O)N1CCCN(C2=Nc3ccccc3Sc3ccccc32)CC1` the activation was -0.9%.
With `O=C(N[C@H]1CC[C@H](CC(=O)N2CCCCC2)O[C@@H]1CO)c1cccc(F)c1` the activation was 8.81% (active).
For `O=C(O)c1cccc(N=NN2CCCCCC2)c1`, the activation was 17.7% (active).
For `COc1ccc(C)cc1NC(=O)c1cc(-c2ccccc2)nc2c1cnn2C(C)C`, the activation was -4.75%.
With `CCC(=O)NC(=Nc1nc2ccccc2s1)NC(=O)CC` the activation was 7.9% (active).
`CCOC(=O)c1nnn2c1nc(N1CCN(c3ccccc3)CC1)c1ccccc12` showed an activation of -2.86%.
Molecule `O=C(CSc1cccc[n+]1[O-])c1ccc(-c2ccccc2)cc1` has an activation of 1.84%.
Molecule `CCN(CC)CCCNC(=O)Cn1cnc2sc(C)c(S(=O)(=O)N3CCN(c4ncccn4)CC3)c2c1=O` has an activation of -0.93%.
`O=S1(=O)c2ccc(Br)cc2OC[C@H](Cc2ccccc2)N1Cc1cn(Cc2ccccc2)nn1` gave an activation of -4.73%.
For `O=C(c1cc(-c2ccccc2O)on1)N1CCCC1`, the activation was 8.63% (active).
With `CCc1nc2c(OCCOc3ccccc3)cccn2c1N(C)C(=O)c1ccc(OC)cc1` the activation was -6.52%.
For `COc1ccc(NC(=O)C(C)SCc2ccccc2)cc1` (configuration not stated), the activation was -0.97%.
`COc1ccccc1CCNC(=O)C1CCN(c2nc(C)cc(C)n2)CC1` gave an activation of -2.87%.
In the case of `CCCCCCCCNS(=O)(=O)/C=C/c1cc(C)ccc1CNC(=O)OC(C)(C)C`, the activation is reported as -5.6%.
With `O=C(NC1CCCCN(Cc2ccc(Cl)cc2)C1=O)c1ccc(Br)cc1` (configuration not stated) the activation was -1.79%.
For `COc1cccc(C(=O)Nc2nc3ccc(S(C)(=O)=O)cc3s2)c1`, the activation was 8.68% (active).
In the case of `CCc1c(C)c2ccc(OC3CCCCC3=O)cc2oc1=O` (configuration not stated), the activation is reported as 13.8% (active).
Molecule `COC(=O)[C@]12C[C@H](CC(=O)NCCc3ccccc3OC)C(=O)N(Cc3ccco3)C1=C[C@H](C(C)C)O[C@@H]2C1CC1` has an activation of -4.32%.
